PubChem BioAssay (Tox21)
Values without a mark were called inactive. Records with an inconclusive call do not appear. Entries that show only a call come without a potency. Activity calls are given as the source filed them. Unless noted, calls come from the whole dose curve; as a rule, active = well fitted curve in the direction sought with a large enough effect in the repeat runs; inconclusive = weak or mixed curves; inactive = no such curve, though single readings can be large; an effect the other way counts as inactive or inconclusive.

Key:
[1] = qHTS assay to identify small molecule agonists of the TGF-beta/Smad signaling pathway - cell viability counter screen (AID 1346829); note: top concentration of the series differs between compounds; nearly all actives have a fitted effect of over 45% in size
Outline: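 SBE-bla HEK 293T cells plated overnight, compound exposure 5 hr at 37 C. Viability read in the same wells by CellTiter-Glo luminescence after 30 min at room temperature, following the beta-lactamase read.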

[2] = qHTS assay to identify small molecule agonists of the TGF-beta/Smad signaling pathway (AID 1346859; active = well fitted activation curve with a large enough effect in the signal ratio in the repeat runs, not every such curve was filed as active; the % refers to the signal ratio; note: series mostly up to about 77 µM)
Outline: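 Beta-lactamase reporter activity downstream of Smad binding elements was measured in stably transfected HEK 293T cells; compounds were incubated for 5 hr, substrate for 2 hr at room temperature.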

[3] = Human pregnane X receptor (PXR) small molecule agonists, qHTS cell viability counter screen (AID 1346977); note: nearly all actives have a fitted effect of over 50% in size
Outline: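 After a 5hr pre-incubation, PXR-Luc HepG2 cells received compounds plus positive control in DMSO and were kept 24hr at 37C. Cell viability was quantified by fluorescence from CellTiter-Fluor added for the final hour.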

[4] = Caspase-3/7 induction in HepG2 cells by small molecules, qHTS assay (AID 1346978); note: nearly all actives have a fitted effect of over 15% in size
Outline: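 Caspase-3/7 induction was measured by Caspase-Glo 3/7 luminescence (30 min, room temperature) after a 17 hr compound exposure of wild-type HepG2 cells seeded at 2,000 per well and pre-incubated 5 hr.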

[5] = Caspase-3/7 induction in CHO-K1 cells by small molecules, qHTS cell viability counter screen (AID 1346979); note: nearly all actives have a fitted effect of over 35% in size
Outline: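 Multiplexed with Caspase-Glo 3/7 in CHO-K1 cells, this counter screen added CellTiter-Fluor after 16hr of compound exposure and recorded fluorescence 1hr later.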

[6] = Caspase-3/7 induction in CHO-K1 cells by small molecules, qHTS assay (AID 1346980); note: nearly all actives have a fitted effect of over 15% in size
Outline: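 Luminescent Caspase-Glo 3/7 read (30min, room temperature) quantified apoptosis induction. Cells were wild-type CHO-K1, treated with compound for 17hr at 37 C and 5% CO2.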

[7] = Caspase-3/7 induction in HepG2 cells by small molecules, qHTS cell viability counter screen (AID 1346981); note: series mostly up to about 92 µM; nearly all actives have a fitted effect of over 30% in size
Outline: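 Multiplexed with the caspase-3/7 assay: HepG2 cells, 16 hr compound treatment, CellTiter-Fluor viability detection by fluorescence.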

[8] = molecular target: Nuclear receptor subfamily 1 group I member 2 (Homo sapiens) (UniProt O75469); experiment: Human pregnane X receptor (PXR) small molecule agonists, qHTS assay (AID 1346982); note: nearly all actives have a fitted effect of over 35% in size; note: potency is the fitted concentration of half-maximal effect
Outline: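 We seeded PXR-Luc HepG2 cells in assay medium containing 5% charcoal-stripped FBS, added compounds 5 hr later, incubated 24 hr, and read luminescence with ONE-Glo reagent.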

[9] = molecular target: Cytochrome P450 2C19 (Homo sapiens) (UniProt P33261); experiment: Cytochrome P450 Family 2 Subfamily C Member 19 (CYP2C19) small molecule antagonists: luciferase reporter qHTS assay (AID 1671197); note: nearly all actives have a fitted effect of over 65% in size; note: potency is the fitted concentration of half-maximal effect
Outline: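 P450-Glo CYP2C19 system: enzyme-substrate mix with compound 10 min at room temperature, then NADPH regeneration solution, 1 h at 37C. Proluciferin-to-luciferin conversion detected by luminescence after 20 min with detection reagent; ketoconazole as positive control.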

[10] = molecular target: Cytochrome P450 2C9 (Homo sapiens) (UniProt P11712); experiment: Cytochrome P450 Family 2 Subfamily C Member 9 (CYP2C9) small molecule antagonists: luciferase reporter qHTS assay (AID 1671198); note: nearly all actives have a fitted effect of over 50% in size; note: potency is the fitted concentration of half-maximal effect
Outline: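 Enzyme-substrate mix preincubated with compound 10 min at room temperature; reaction started with NADPH regeneration solution, 1 h 37C. Luminescent luciferin product read after 20 min detection reagent.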

[11] = molecular target: Cytochrome P450 1A2 (Homo sapiens) (UniProt P05177); experiment: Cytochrome P450 Family 1 Subfamily A Member 2 (CYP1A2) small molecule antagonists: luciferase reporter qHTS assay (AID 1671199); note: nearly all actives have a fitted effect of over 50% in size; note: potency is the fitted concentration of half-maximal effect
Outline: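 CYP1A2 turnover of a luminogenic substrate was quantified after 1 h with NADPH regeneration at room temperature. Furafylline served as positive control.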

[12] = molecular target: Voltage-gated inwardly rectifying potassium channel KCNH2 (Homo sapiens) (UniProt Q12809); experiment: Human Ether-a-go-go-Related Gene (hERG) channel small molecule antagonists: fluorescence cell-based qHTS assay (AID 1671200);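 note: hERG-expressing U2OS cells given a thallium stimulus after FluxOR II dye loading; series mostly up to about 77 µM; nearly all actives have a fitted effect of over 50% in size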
Outline: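 Cell line hERG-U2OS; dye FluxOR II, 1 h RT dark; Tl+ stimulus; ex 480/em 540 nm, read each second for 2 min.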

[13] = molecular target: Cytochrome P450 3A4 (Homo sapiens) (UniProt P08684); experiment: Cytochrome P450 Family 3 Subfamily A Member 4 (CYP3A4) small molecule antagonists: luciferase reporter qHTS assay (AID 1671201); note: nearly all actives have a fitted effect of over 50% in size; note: potency is the fitted concentration of half-maximal effect
Outline: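 Room-temperature assay throughout: 10 min compound–enzyme/substrate preincubation, 1 h reaction after NADPH regeneration solution, 20 min detection. Luciferin formed from proluciferin substrate is quantified by luminescence.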

[14] = molecular target: Thyrotropin-releasing hormone receptor (Homo sapiens) (UniProt P34981); experiment: qHTS assay to identify small molecule agonists of the thyrotropin-releasing hormone receptor (TRHR) signaling pathway (AID 1346891; calls by dose curve;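 note: HEK293 cells expressing TRHR with calcium dye readout; series mostly up to about 58 µM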)
Outline: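 Overnight-plated (18 h, 37 °C, 5% CO2) TRHR-Hek293 cells; 2 h calcium dye at 37 °C; compound in DMSO; 3-min kinetic fluorescence read.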

[15] = molecular target: Nuclear receptor subfamily 1 group I member 2 (Rattus norvegicus) (UniProt Q9R1A7); experiment: Rat pregnane X receptor (rPXR) activation by small molecules, qHTS assay (AID 1346983); settings: rPXR luciferase reporter cells, One-Glo luminescence, 24 h; max activation: stronger effect = higher value; note: nearly all actives have a fitted effect of over 20% in size
Outline: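 Luminescent readout (One-Glo luciferase, 30 min room temperature) followed 24 hr compound treatment at 37 C of rPXR cells plated 2,000 per well and preincubated 5hr; qHTS format with compounds delivered in DMSO.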

[16] = molecular target: Nuclear receptor subfamily 1 group I member 2 (Homo sapiens) (UniProt O75469); experiment: CYP3A4 induction through human pregnane X receptor (PXR) by small molecules, qHTS assay (AID 1346984); note: nearly all actives have a fitted effect of over 40% in size
Outline: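 qHTS, concentration-response format: HepG2 DPX-2 line, PXR/CYP3A4-luc. Exposure 24 h, 37C. Substrate Luciferin-IPA 3uM final, 3 h. Detection One-Glo, 30 min RT.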

[17] = molecular target: Nuclear receptor subfamily 1 group I member 2 (Homo sapiens) (UniProt O75469); experiment: Human pregnane X receptor (PXR) activation by small molecules, qHTS assay (AID 1346985); note: nearly all actives have a fitted effect of over 40% in size
Outline: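 DPX-2 cells (HepG2 co-transfected with a PXR response element and a CYP3A4-promoter luciferase construct) were seeded at 2,000 per well, rested 5 hr at 37C, then exposed to DMSO-dissolved compounds for 24 hr. Activation was read as luciferase luminescence.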

[18] = molecular target: Cytochrome P450 2D6 (Homo sapiens) (UniProt P10635); experiment: Cytochrome P450 Family 2 Subfamily D Member 6 (CYP2D6) small molecule antagonists: luciferase reporter qHTS assay (AID 1671196)
Outline: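 Luminescence (RLU), read 20 min after detection reagent, indicated CYP2D6 conversion of proluciferin to luciferin during a 1 h NADPH-dependent reaction at room temperature.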

[19] = molecular target: Thyrotropin-releasing hormone receptor (Homo sapiens) (UniProt P34981); experiment: qHTS assay to identify small molecule antagonists of the thyrotropin-releasing hormone receptor (TRHR) signaling pathway (AID 1346877; active = well fitted inhibition curve with a large enough effect in the repeat runs, not every such curve was filed as active; note: series mostly up to about 51 µM)
Outline: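 Screening used HEK293 cells engineered with TRHR, with a brief 5 min room-temperature compound exposure preceding addition of TRH to 1 nM. The read-out was kinetic calcium-dye fluorescence, concentration-response from 15 doses in triplicate.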

Sequence of Cytochrome P450 1A2 (Homo sapiens) (P05177 whole entry, looked up): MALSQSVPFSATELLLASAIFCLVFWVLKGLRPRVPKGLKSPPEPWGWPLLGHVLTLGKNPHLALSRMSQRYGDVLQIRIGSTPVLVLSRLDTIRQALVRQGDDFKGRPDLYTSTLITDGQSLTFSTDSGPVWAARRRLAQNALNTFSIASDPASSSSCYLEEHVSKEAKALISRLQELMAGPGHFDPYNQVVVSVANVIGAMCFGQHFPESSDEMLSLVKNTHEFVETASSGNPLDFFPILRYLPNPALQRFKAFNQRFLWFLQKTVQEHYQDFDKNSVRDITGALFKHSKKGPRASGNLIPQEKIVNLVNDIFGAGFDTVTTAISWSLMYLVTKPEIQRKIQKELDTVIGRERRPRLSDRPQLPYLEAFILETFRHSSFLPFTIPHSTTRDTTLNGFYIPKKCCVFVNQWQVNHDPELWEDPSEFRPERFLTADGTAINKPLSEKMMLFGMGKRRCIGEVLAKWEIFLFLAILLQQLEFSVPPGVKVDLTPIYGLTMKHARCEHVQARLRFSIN
Sequence of Nuclear receptor subfamily 1 group I member 2 (Homo sapiens) (O75469 whole entry, looked up): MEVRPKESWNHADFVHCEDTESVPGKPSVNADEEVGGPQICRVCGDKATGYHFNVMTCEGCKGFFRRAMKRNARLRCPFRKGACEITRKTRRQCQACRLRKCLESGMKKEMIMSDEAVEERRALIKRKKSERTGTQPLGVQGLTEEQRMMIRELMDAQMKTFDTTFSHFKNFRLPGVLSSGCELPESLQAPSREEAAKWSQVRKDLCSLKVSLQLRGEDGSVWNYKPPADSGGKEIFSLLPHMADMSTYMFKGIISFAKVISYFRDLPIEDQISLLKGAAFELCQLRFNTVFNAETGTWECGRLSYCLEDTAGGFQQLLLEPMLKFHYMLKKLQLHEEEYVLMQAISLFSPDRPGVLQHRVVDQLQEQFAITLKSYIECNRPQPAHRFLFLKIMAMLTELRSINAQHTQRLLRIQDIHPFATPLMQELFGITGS
Sequence of Cytochrome P450 2D6 (Homo sapiens) (P10635 whole entry, looked up): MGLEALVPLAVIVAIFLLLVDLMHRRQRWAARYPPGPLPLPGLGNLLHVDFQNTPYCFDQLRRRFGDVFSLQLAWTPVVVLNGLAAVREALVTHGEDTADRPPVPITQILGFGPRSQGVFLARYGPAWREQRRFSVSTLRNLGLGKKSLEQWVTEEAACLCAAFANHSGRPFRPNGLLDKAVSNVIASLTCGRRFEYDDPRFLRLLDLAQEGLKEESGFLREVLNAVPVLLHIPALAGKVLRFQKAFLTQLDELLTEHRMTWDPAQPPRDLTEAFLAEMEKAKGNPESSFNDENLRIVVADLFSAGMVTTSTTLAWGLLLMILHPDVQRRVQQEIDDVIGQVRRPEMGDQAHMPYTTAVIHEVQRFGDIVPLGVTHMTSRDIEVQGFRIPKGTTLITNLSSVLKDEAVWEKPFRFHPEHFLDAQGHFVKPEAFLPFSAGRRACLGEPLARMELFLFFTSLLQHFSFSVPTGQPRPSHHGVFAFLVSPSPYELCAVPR
Sequence of Thyrotropin-releasing hormone receptor (Homo sapiens) (P34981 whole entry, looked up): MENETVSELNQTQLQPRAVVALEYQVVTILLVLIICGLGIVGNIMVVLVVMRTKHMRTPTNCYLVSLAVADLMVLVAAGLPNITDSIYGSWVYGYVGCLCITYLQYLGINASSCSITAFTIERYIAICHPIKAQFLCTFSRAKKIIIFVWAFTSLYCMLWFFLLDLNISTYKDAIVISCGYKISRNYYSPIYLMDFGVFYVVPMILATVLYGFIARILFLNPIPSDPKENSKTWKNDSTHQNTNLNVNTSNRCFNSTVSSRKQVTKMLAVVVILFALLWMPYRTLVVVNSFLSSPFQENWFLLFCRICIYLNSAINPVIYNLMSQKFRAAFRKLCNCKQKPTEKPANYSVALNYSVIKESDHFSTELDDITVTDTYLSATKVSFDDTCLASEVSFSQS
Sequence of Cytochrome P450 3A4 (Homo sapiens) (P08684 whole entry, looked up): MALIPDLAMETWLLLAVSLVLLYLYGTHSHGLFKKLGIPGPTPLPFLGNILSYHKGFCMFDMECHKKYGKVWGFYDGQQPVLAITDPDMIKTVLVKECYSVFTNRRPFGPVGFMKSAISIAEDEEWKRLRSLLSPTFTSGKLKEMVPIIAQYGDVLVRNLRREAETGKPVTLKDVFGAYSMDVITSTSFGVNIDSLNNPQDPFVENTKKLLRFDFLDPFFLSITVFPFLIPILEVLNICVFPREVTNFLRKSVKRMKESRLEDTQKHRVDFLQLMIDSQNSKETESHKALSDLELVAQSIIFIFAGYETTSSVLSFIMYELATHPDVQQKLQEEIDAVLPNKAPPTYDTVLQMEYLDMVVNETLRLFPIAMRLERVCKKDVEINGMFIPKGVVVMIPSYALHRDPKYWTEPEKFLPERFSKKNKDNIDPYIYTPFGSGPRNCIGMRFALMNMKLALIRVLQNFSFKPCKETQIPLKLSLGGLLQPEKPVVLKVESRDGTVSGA
Sequence of Cytochrome P450 2C19 (Homo sapiens) (P33261 whole entry, looked up): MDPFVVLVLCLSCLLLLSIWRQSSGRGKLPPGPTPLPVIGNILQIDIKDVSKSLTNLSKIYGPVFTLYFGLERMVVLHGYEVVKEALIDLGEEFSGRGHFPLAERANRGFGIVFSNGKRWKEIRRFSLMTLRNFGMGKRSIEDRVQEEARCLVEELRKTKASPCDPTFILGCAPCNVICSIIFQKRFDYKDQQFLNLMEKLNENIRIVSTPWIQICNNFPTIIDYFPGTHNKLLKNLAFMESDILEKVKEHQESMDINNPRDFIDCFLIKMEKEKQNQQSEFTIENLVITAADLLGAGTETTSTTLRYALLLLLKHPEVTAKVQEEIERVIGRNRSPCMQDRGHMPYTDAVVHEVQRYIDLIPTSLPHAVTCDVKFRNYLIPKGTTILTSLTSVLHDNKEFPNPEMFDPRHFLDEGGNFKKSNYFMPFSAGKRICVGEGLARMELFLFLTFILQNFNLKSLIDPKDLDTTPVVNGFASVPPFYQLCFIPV
Sequence of Nuclear receptor subfamily 1 group I member 2 (Rattus norvegicus) (Q9R1A7 whole entry, looked up): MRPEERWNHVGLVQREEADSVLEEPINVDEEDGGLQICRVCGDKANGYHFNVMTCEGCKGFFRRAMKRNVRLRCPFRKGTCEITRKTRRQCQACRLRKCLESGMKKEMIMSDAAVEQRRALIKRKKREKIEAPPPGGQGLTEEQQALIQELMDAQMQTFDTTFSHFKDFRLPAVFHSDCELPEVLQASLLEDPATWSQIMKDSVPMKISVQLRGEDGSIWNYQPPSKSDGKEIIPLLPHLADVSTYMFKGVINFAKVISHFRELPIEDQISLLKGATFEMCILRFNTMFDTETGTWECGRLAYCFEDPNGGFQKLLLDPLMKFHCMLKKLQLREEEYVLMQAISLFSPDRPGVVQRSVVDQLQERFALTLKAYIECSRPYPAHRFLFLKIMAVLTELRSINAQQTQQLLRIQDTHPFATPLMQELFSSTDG
Sequence of Cytochrome P450 2C9 (Homo sapiens) (P11712 whole entry, looked up): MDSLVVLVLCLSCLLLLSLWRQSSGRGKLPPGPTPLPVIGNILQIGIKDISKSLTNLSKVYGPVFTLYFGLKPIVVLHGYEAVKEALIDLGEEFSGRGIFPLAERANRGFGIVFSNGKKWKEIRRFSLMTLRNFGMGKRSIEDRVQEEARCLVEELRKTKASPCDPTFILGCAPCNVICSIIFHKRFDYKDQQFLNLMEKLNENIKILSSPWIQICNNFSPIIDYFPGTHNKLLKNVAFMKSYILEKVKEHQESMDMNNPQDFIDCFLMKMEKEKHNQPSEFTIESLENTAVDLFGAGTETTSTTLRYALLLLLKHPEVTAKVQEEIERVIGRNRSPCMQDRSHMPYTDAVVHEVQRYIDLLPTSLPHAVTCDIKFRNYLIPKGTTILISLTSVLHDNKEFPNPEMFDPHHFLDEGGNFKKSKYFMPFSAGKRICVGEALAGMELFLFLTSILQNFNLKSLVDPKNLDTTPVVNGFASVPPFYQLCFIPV
Sequence of Voltage-gated inwardly rectifying potassium channel KCNH2 (Homo sapiens) (Q12809 whole entry, looked up): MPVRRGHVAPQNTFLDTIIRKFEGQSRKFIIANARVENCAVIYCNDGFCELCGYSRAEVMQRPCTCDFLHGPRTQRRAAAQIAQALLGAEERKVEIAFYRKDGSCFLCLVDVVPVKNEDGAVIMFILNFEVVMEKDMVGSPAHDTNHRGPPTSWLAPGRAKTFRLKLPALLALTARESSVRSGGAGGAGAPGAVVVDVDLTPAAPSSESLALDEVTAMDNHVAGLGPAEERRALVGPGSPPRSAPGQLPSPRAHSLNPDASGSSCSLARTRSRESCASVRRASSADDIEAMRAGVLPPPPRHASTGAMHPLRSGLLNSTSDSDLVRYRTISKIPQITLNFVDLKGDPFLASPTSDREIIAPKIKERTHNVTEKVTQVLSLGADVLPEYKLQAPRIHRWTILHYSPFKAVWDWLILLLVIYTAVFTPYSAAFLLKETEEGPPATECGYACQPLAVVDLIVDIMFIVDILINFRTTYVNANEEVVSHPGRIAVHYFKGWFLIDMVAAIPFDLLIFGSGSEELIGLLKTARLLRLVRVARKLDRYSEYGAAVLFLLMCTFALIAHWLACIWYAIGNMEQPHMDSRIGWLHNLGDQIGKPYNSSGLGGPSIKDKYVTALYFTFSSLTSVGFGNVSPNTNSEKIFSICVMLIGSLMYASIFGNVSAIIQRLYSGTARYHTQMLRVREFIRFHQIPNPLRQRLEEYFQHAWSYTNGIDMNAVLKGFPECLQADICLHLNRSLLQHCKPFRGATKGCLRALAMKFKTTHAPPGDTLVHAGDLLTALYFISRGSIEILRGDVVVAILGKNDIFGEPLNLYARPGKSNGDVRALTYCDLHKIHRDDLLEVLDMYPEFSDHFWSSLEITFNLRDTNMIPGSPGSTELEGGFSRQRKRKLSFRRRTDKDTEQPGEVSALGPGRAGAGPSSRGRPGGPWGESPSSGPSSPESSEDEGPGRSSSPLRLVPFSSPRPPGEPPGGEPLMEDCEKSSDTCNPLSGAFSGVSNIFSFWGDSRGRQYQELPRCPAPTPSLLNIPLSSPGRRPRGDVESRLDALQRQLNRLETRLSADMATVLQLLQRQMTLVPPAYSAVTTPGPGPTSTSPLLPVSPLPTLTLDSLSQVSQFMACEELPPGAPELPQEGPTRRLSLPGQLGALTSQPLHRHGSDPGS

Row | Compound | outcome [1] | outcome [2] | outcome [3] | outcome [4] | Potency [5] | outcome [6] | outcome [7] | Potency [8] | Potency [9] | Potency [10] | Potency [11] | Potency [12] | Potency [13] | Potency [14] | max activation [15] [%] | outcome [16] | outcome [17] | Potency [18] | outcome [19]
1 | CC(=O)OC/C=C(/C)CCC=C(C)C | inactive | inactive | inactive | inactive | inactive | inactive | inactive | inactive | inactive | inactive | inactive | inactive | inactive |  |  |  |  |  | 
2 | CCCCCCCOC(C)=O | inactive | inactive |  | inactive | inactive |  | inactive | inactive | inactive | inactive | inactive | inactive | inactive | inactive |  |  |  |  | 
3 | CCCCCCCCCCCCCCCC/C=C/C1CC(=O)OC1=O (stereo not drawn) | inactive | inactive | inactive | inactive | inactive | inactive | inactive | inactive | 27.4 µM (active) |  |  | inactive | 15.4 µM (active) |  |  |  |  |  | 
4 | CC(=O)Nc1ccc(OCCOCCOc2ccc(NC(C)=O)cc2)cc1 | inactive | inactive | inactive | inactive | inactive | inactive | inactive | inactive | 17.4 µM (active) | 5.49 µM (active) | inactive | inactive | inactive |  | -0.187 | inactive | inactive |  | 
5 | NS(=O)(=O)c1cc2c(cc1C(F)(F)F)NCNS2(=O)=O | inactive | inactive | inactive |  |  | inactive | inactive | inactive |  | inactive | inactive | inactive |  | inactive | -2.82 | inactive | inactive | inactive | 
6 | COCc1nnc(-c2ccc[n+]([O-])c2)n1-c1c(Cl)c(Cl)cc2[nH]c(=O)c(=O)[nH]c12 | inactive | inactive | inactive | inactive | inactive | inactive | inactive | inactive |  | inactive |  | inactive | 6.33 µM (active) |  |  |  |  |  | 
7 | O=S(=O)(O)c1cc(I)c(O)c2ncccc12 | inactive | inactive | inactive | inactive | inactive | inactive | inactive | inactive | inactive |  | inactive | inactive |  |  | -0.763 | inactive | inactive | inactive | 
8 | Cc1ccc(OC(=O)CC(C)C)cc1 | inactive | inactive |  |  | inactive | inactive | inactive | inactive | inactive | inactive |  | inactive | inactive | inactive |  |  |  | inactive | 
9 | CC(CC(=O)Cl)CC(C)(C)C (stereo not drawn) | inactive | inactive | inactive | inactive | inactive | inactive | inactive | inactive | 80.2 µM (active) |  |  | inactive |  |  |  |  |  | inactive | 
10 | CC(C)(O)c1ccc(C(C)(C)O)cc1 | inactive | inactive | inactive | inactive | inactive | inactive | inactive | inactive | inactive | inactive |  | inactive | inactive |  |  |  |  |  | 
11 | Clc1ccc2c(c1)Nc1ccccc1S2 | inactive | inactive | inactive | inactive | inactive | inactive | inactive | 33.5 µM (active) | 3.89 µM (active) |  | 0.347 µM (active) | inactive |  |  |  |  |  | inactive | 
12 | Cc1cc2c(cc1CC(=O)c1sccc1S(=O)(=O)Nc1onc(C)c1Cl)OCO2 | inactive | inactive | inactive | inactive | inactive | inactive | inactive |  | 8.71 µM (active) | 8.71 µM (active) | 3.23 µM (active) | inactive |  |  |  |  |  |  | 
13 | CCOCCOCCOC(C)=O | inactive | inactive | inactive | inactive | inactive | inactive | inactive | inactive | inactive | inactive | inactive | inactive | inactive |  |  |  |  | inactive | 
14 | Cc1cccc(N)n1 | inactive | inactive | inactive | inactive |  | inactive |  | inactive |  |  |  |  |  |  |  |  |  |  | 
15 | COC(=O)N/N=C/c1c[n+]([O-])c2ccccc2[n+]1[O-] | inactive | inactive | inactive | inactive | inactive | inactive |  | inactive | inactive | inactive | inactive | inactive | inactive |  | -1.2 | inactive | inactive |  | 
16 | CCOC(=O)[C@H](CCc1ccccc1)N[C@H]1CS[C@H](c2cccs2)CN(CC(=O)O)C1=O | inactive | inactive | inactive | inactive | inactive | inactive |  | inactive | inactive | inactive | inactive | inactive | inactive |  | -2.69 |  |  |  | 
17 | CCCC(C)C(O)CC (stereo not drawn) | inactive | inactive |  | inactive | inactive |  | inactive | inactive | inactive | inactive | inactive | inactive | inactive |  |  |  |  | inactive | 
18 | CCO/C=C1\N=C(c2ccccc2)OC1=O | inactive | inactive |  | inactive | inactive | inactive | inactive | inactive | 79.4 µM (active) |  |  | inactive | inactive |  |  |  |  |  | 
19 | Cc1ccc2ccccc2n1 | inactive | inactive | inactive | inactive | inactive | inactive |  | inactive | inactive | inactive |  | inactive |  |  |  |  |  |  | 
20 | Nc1nc(Cl)cc(Cl)n1 | inactive |  | inactive | inactive |  |  | inactive | inactive | inactive | inactive |  | inactive | inactive | inactive |  |  |  | inactive | inactive
21 | C/C=C(\C)C(=O)OC/C=C(\C)CCC=C(C)C | inactive | inactive |  | inactive | inactive | inactive | inactive | inactive | inactive |  |  | inactive | inactive |  |  |  |  | inactive | 
